Experimental data: PubChem BioAssay AID1030 (National Center for Advancing Translational Sciences (NCATS), 2008)
The whole screen tested about 220,000 compounds, of which about 16,000 (7.3%) were called active. Not shown: some 25% with an inconclusive outcome. Calls follow the shape of the dose curve; as a rule, active = well fitted inhibition curve with a large enough effect (not every such curve was filed as active); inconclusive = small, poorly fitted or top-dose-only effect, or another doubt; inactive = no such curve, though single readings can be large or run the other way. Shown is part of a subset that was picked to be rich in actives.

molecular target: Aldehyde dehydrogenase 1A1 (Homo sapiens) (UniProt P00352); assay: qHTS Assay for Inhibitors of Aldehyde Dehydrogenase 1 (ALDH1A1); conditions: Purified ALDH1A1, NADH fluorescence, propionaldehyde substrate; series mostly up to 75.3 µM; activity, negative = inhibition: at the top concentration;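 as to activity, negative = inhibition: plate controls were no enzyme wells and a reference inhibitor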
Potency is read from the fitted curve at half-maximal effect.

Chain of Aldehyde dehydrogenase 1A1 (Homo sapiens) (P00352 whole entry, looked up): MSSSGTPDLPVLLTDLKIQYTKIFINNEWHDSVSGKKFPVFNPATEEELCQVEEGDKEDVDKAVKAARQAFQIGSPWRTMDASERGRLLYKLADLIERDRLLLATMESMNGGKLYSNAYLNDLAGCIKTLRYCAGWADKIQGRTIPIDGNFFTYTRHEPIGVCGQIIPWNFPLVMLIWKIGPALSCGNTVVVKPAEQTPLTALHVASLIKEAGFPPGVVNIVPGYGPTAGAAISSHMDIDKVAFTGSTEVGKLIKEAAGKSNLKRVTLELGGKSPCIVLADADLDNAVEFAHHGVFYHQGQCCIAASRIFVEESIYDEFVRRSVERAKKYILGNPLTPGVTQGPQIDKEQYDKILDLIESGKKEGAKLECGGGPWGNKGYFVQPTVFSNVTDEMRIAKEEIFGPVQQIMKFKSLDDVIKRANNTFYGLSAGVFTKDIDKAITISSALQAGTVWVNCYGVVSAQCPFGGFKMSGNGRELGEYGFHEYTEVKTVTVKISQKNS

activity, negative = inhibition, inactive:
COc1ccc(-c2csc(NC(=O)COC(=O)Cc3ccc(Cl)cc3Cl)n2)cc1 7.91%, COc1ccc(CN(C(=O)c2cccs2)c2nccs2)cc1OC 2.43%, COc1cccc(CNC(=O)CCC2CCCN(Cc3ccc(OC(F)F)cc3)C2)c1 (centres undefined) 8.18%, O=C(Nc1ccccc1C(=O)N1CCOCC1)c1ccc(Cl)cc1 5.03%, CC1(CCC(=O)OC2CCCCC2)OCCO1 -6.23% [at 13.5 µM], CC(C)(C)NC(=O)c1cc(NC(=O)c2ccco2)cc(NC(=O)c2ccco2)c1 13.8%, COc1ccc(Cc2nnc(NC(=O)c3cc(OC)c(OC)c(OC)c3)s2)cc1OC -5.76%, Cc1cc2ccccc2n1CCC(=O)O 10.7%, COc1cccc(CN(C)CC(=O)NCc2ccccc2Cl)c1OC 0.824%, COc1cc(-c2nnn(CC(=O)NCc3ccccc3)n2)cc(OC)c1OC 3.6%, CCSC1=NCCN1C(=O)c1ccc(S(=O)(=O)N(CC)CC)cc1 -7.18%, Cc1ccc(Nc2c3c(nc4ccccc24)CCC3)cc1 0.124%, OCCC1CN(Cc2cnc(-c3ccccc3)s2)CCN1CCc1ccccc1 (centres undefined) -7.11%, CN(C(=O)COc1ncnc2c1cnn2-c1ccccc1)C1CCCCC1 -9.75%, Cc1cccc(-n2c(Cc3cc(=O)[nH]c(=O)[nH]3)nnc2SCC(=O)Nc2cccc(C(F)(F)F)c2)c1 -2.03%, COC(=O)Nc1c(C)n(C)n(-c2ccccc2)c1=O 4.54%, CCCCC1=CC2=CC(=O)C(C)(OC(=O)CC)C(=O)C2=CN1CCCOC(C)C (centres undefined) -5.05% [at 13.5 µM], O=C(CN1C(=O)NC2(CCCCCC2)C1=O)NCc1cccs1 -0.321%, COc1ccccc1-c1nc(SC)n[nH]1 2.27%, O=C(CSc1nnc(-c2ccncc2)n1C1CCCCC1)Nc1ccccc1 1.01%, CC1(C)Cc2cccc(OCC(N)=O)c2O1 14.2%, COCCCNC(NC(=O)c1ccc(OC)cc1)C(Cl)(Cl)Cl (centres undefined) -4.51%, CCOC(=O)N1CCN(CC(=O)Nc2ccc(F)cc2)CC1 -2.18%, CCOC(=O)c1sc(NC(=O)CSc2nnc(-c3ccco3)o2)c(C(=O)OCC)c1C -8.17%, CCOCCCNC(=O)C(NC(=O)Cc1c[nH]c2ccccc12)c1ccc(OC)cc1 (centres undefined) 15.4%, COc1cc(Cl)c(S(=O)(=O)n2cnc(C)c2)cc1Cl 10.4%, COc1ccc(OC)c(NC(=O)CN(Cc2ccc(Cl)cc2)S(C)(=O)=O)c1 -11.2%, COC(=O)C(C)C1Sc2ccccc2NC1=O (centres undefined) -1.81%, C=C1O[C@@](CO)(n2cnc3c(N)ncnc32)[C@H](O)[C@@H]1O -5.99%, CC(C)(C)NC(=O)NC(=O)COC(=O)Cc1c(F)cccc1Cl 0.773%, CC(=O)Nc1cccc(-c2cnc3ccccc3n2)c1 3.58%, C=CCOc1c(CNn2cn[nH]c2=S)cccc1OC 4.16%, COc1cccc2cc(S(=O)(=O)c3ccc(C)cc3)/c(=N/NS(=O)(=O)c3ccc(C)cc3)oc12 8.38%, CCOC(=O)c1c(C)nn(-c2ncccc2NC(=O)CCC(=O)O)c1C 5.83%, Cc1nn(CC2CC2)c(=O)n1N(C)c1ncc(C(F)(F)F)cc1Cl 11.8%, Cc1ccc(S(=O)(=O)N2CCCC2C(=O)OCc2nc3sc(C)c(C)c3c(=O)[nH]2)cc1 (centres undefined) -11.1%, O=C(Cc1ccc([N+](=O)[O-])cc1)N/N=C/c1ccco1 -3.71%, Cc1ccc(NC(=O)c2oc3ccccc3c2C)c([N+](=O)[O-])c1 0.651%, COc1ccc(Cl)cc1N(CC(=O)N/N=C/c1ccc(OCC(N)=O)cc1)S(C)(=O)=O 3.79%, COCCC(=O)Nc1ccc2c(c1)CN(C(=O)CCOC)CC2 -1.97%, Cc1ccc(NC(=O)C(=O)NCC2CCN(C(=O)c3cccc([N+](=O)[O-])c3)CC2)cc1 1.36%, COc1cc(C2C(N3C(=O)c4ccccc4C3=O)C(=O)N2c2ccc(C)c(C)c2)cc(OC)c1OC (centres undefined) 3.1%, O=C(O)c1ccc(NC(=O)c2cn(-c3ccccc3)nc2-c2ccc(Cl)cc2)cc1 1.24%, O=C(/C=C/c1ccc(Cl)c([N+](=O)[O-])c1)c1cccnc1 -4.75%, CC(C)(C)n1nnnc1C(c1ccc(F)cc1)N1CCN(Cc2ccc3c(c2)OCO3)CC1 (centres undefined) -1.16%, O=C(NNC(=O)c1cnccc1C(F)(F)F)c1ccc(Cl)cc1 10.2%, CCOC(=O)Cn1c(N)c(C(=O)OC)sc1=S -2.62%, COC(=O)C1=C(C)NC(=O)NC1/C=C/c1ccccc1 (centres undefined) 4.26%, CCN1CCN(c2ccc(NC(=O)c3cnccn3)cc2)CC1 -1.42%, CCN(CC)CCN(C(=O)c1cccc([N+](=O)[O-])c1)c1nc2ccc(OC)cc2s1 -6.76%, Cc1c(NC(=O)CCCOc2ccccc2)cccc1[N+](=O)[O-] -17.8%, Cc1ccc(S(=O)(=O)/N=S(\C)C(C)C)cc1 (centres undefined) 13.2%, CCCCCc1nnc(NC(=O)c2ccc(=O)n(C)n2)s1 -0.796%, Cc1cc2oc(=O)cc(-c3ccccc3)c2c(C)c1/C=C/c1ccc(F)cc1 1.81%

Potency, inactive:
O=C(CSc1ccccn1)Nc1nc2c(ccc3ccccc32)s1

Potency, active:
CCCCN1C(=O)/C(=C2/C=CC=CN2C)SC1=S 22.4 µM, O=C(NCCCNc1ccc([N+](=O)[O-])cc1Cl)c1ccccc1F 15.8 µM, CNC(=O)c1c(NC(NC(=O)c2ccco2)C(=O)c2ccc(Cl)cc2)sc2c1CCCC2 (centres undefined) 14.1 µM, Cc1cc(-c2n[nH]c(=S)n2/N=C/C(Br)=C/c2ccccc2)n[nH]1 17.8 µM, S=c1[nH]nc(CSCc2ccc(Cl)cc2Cl)n1-c1ccccc1 3.55 µM, CC(C)OCCCNC(=O)c1ccc(C2SCC(=O)N2Cc2ccco2)cc1 (centres undefined) 10 µM, COc1ccc(-c2nn3c(-c4ccccc4)nnc3s2)cc1OC 25.1 µM, CCCn1nnc2sc3c(c2c1=O)CCC(C)C3 (centres undefined) 6.31 µM, O=[N+]([O-])/C(N=Nc1ccccc1)=N\Nc1ccccc1 14.1 µM, N#CC1=C(SCc2ccccc2)NC(=O)C(C#N)C12CCCC2 (centres undefined) 3.98 µM, CCCCNC(=O)c1ccccc1NC(=O)c1ccccc1N(C)S(C)(=O)=O 22.4 µM, CCOC(=O)c1ccc(CS(=O)c2ccc(Cl)cc2)o1 (centres undefined) 2.82 µM, CCn1c(=O)cc(SCC(=O)NCCC2=CCCCC2)c2ccccc21 14.1 µM, Cn1c(N)c(C(=O)COC(=O)c2cnc(Cl)c(Cl)c2)c(=O)n(C)c1=O 8.91 µM
